# Results reported in article PMC12136788.
# Residue numbers refer to the chain shown, from its start. Whole data set: some 24,000 sequences, median “enrichment r” near 0.99, cut for the highest 2% near 3.7. Shown is part of a subset that was picked to be rich in the highest values.
# T1: UNK ZnF1-3 (human, UniProt Q9C0B0 31-174)
# T1 sequence: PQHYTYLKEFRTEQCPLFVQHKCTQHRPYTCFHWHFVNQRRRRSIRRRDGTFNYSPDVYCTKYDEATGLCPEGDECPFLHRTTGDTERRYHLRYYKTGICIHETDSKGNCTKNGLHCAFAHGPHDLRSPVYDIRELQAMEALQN
# B1: chr7:106631192:106631193:-_ENSMUSG00000030744_ENSMUST00000032998|mus_mus|motif|central (ssRNA)
# RNA: GGGAGUUCUACAGUCCGACGAUCCUUCAGCCAGCUCCCGAGUGAGAAAUUCAUUCAGCUCAGCUUUGAAGAUGCCAUCAGCGGCAAACUUCCUCUUCUUGGAAAUCUGCACCGCCAUCUUGCAGCCGCGCGCCGCUGAAAGGACAACAGAGGAUUGAGCAUCA
# B2: chr7:72463354:72463355:-_ENSMUSG00000030516_ENSMUST00000102592|mus_hu|FALSE|FALSE (ssRNA)
# RNA: GGGAGUUCUACAGUCCGACGAUCUAACUUCCUGGCACUUUUCCGAGAUUCUGGACAUAACCUCAUUCUCAUUGUUUUUACUCCUUGCUUAGAAUCAGGGUUAAGAAAUACAACAAUUGGAUACCACUGGGCAUAGUUAAGACGCAACAGAGGAUUGAGCAUCA
# B3: 22200820_22267049_921_CDS_ENSMUSG00000039197_ENSMUST00000045376|mouse|control|control (ssRNA)
# RNA: GGGAGUUCUACAGUCCGACGAUCUUGAGACAGAAAGCCUCCAACAAAUGCAUCUCCAGCUCCAUUGGUGUCAAUGAUCUCUUCCUGGUUUUGAUCCAAGACAGGAAAAGCAGUGACAUCAUUCUCUGCAGCCACUAUGGUGUCCAACAGAGGAUUGAGCAUCA
# B4: chr17:56552419:56552420:-_ENSMUSG00000013236_ENSMUST00000086828|mus_mus|mus_mus_mus_hu_False|68_98 (ssRNA)
# RNA: GGGAGUUCUACAGUCCGACGAUCAAAAAAUACACUAUAAAAAAAAAAUGAAAUGUCACGGGAUACAAAAAAAUAUAGAGUUUUAAAAGAAAGCUGGAUUCUGGUCCCAGCCCAGUGUCCCCAGGCUGCAGAGCGGGGAGGAGCCAACAGAGGAUUGAGCAUCA
# B5: chr17:56552419:56552420:-_ENSMUSG00000013236_ENSMUST00000086828|mus_mus|mus_mus_mus_hu_False|8_68 (ssRNA)
# RNA: B4 RNA with A38U, A39U, C128A, A129G, G130U, A131G, G132C, C133G, G135A, G136A
# B6: chr17:56552419:56552420:-_ENSMUSG00000013236_ENSMUST00000086828|mus_mus|mus_mus_mus_hu_False|38_68 (ssRNA)
# RNA: GGGAGUUCUACAGUCCGACGAUCAAAAAAUACACUAUUUAAAAAAAAUGAAAUGUCACGGGAUACAAAAAAAUAUAGAGUUUUAAAAGAAAGCUGGAAAAAAAAUGCAGCCCAGUGUCCCCAGGCUGCAGAGCGGGGAGGAGCCAACAGAGGAUUGAGCAUCA
# B7: chr17:56552419:56552420:-_ENSMUSG00000013236_ENSMUST00000086828|mus_mus|mus_mus_mus_hu_False|68_78 (ssRNA)
# RNA: B4 RNA with A38U, A39U, C58G, G59A, G60A, G61A, U63A, A64G, C65A
# B8: 33328512_33328632_5828_CDS_ENSG00000198646_ENST00000359003|human|control|control (ssRNA)
# RNA: GGGAGUUCUACAGUCCGACGAUCAUCUGCACCAUAUUGUUCUUCCCCUUUCUCAAGAGAGCCUGUAACUUUCUUACAUGCCUUGGUCAACAAAAUUUGGCCAAUUUUGUCCACUUUUCCUUUGCCCUUACUAGACGAGACUGGCAACAGAGGAUUGAGCAUCA
# B9: chr12:95365269:95365270:-_ENSG00000184752_ENST00000327772|hu_hu|motif|central (ssRNA)
# RNA: GGGAGUUCUACAGUCCGACGAUCUCAUUGUCUUUACUUGUAAGGUGUUGAAGGUGGGAUCCACUCCUGAAUCUUCUUUCGGGUGGUAGAAUAAGGUACAUAUUGUUCUGGGGUGCCAGUCACGUUGAAUUUAUGGUUCGUCCACAACAGAGGAUUGAGCAUCA
# B10: chrX:106345308:106345309:+_ENSMUSG00000031246_ENSMUST00000033598|mus_mus|motif|central (ssRNA)
# RNA: GGGAGUUCUACAGUCCGACGAUCUUCUCUCAUCCACUUCCGAUUCUCUUCAUUAGCUGCAAUAUCUUUUUCUUCAAAUCCGGUUUUGUUGGCUUCUAAGAAACAAAGCACAUCUUGCUGUUUCUUCUUAAUCGCCGUAGAGCCCAACAGAGGAUUGAGCAUCA
# B11: 25284998_25285535_556_3pUTR_ENSMUSG00000054793_ENSMUST00000068023|mouse|control|control (ssRNA)
# RNA: GGGAGUUCUACAGUCCGACGAUCCACGCUCCACACCUUGCCGUUCUCCUGGCCGCUGCUCACUCCUUUCAACUCCUUGCGAUCCCGAUACCAGCGCAGGACCGCUGCGGGGCGCGACCGCGGAACCAGGCAGCUGAGUUCCACCAACAGAGGAUUGAGCAUCA
# B12: 122215373_122233679_156_5pUTR_ENSG00000114030_ENST00000344337|human|control|control (ssRNA)
# RNA: GGGAGUUCUACAGUCCGACGAUCACUUUUCAGGCGAAAGUUCUCUUUUCCUGGGGUGGUCAUGAUUUCAGGCUCAAGGCAACCGAUCCCGGUGCCACCGCUGAAGUUAGCCCCUCGCUCGCCCGCCCGCCGUGCCACUCCCGCCAACAGAGGAUUGAGCAUCA
# B13: 36851294_36856410_1128_CDS_ENSMUSG00000022837_ENSMUST00000023535|mouse|control|control (ssRNA)
# RNA: GGGAGUUCUACAGUCCGACGAUCAUUUAGCUCCAACAUCAUCUUUGUUCGUUUAGAUCUGAAACUCCUCUGCAAGGCAAUCACAGCAGACGGAAGCUUCUUUAAUCUCUUUCUGGUCUGGAAACCUUUCCAAUAGGCUUGAAUCAACAGAGGAUUGAGCAUCA
# B14: chr18:52893488:52893489:-_ENSG00000196628_ENST00000354452|hu_hu|hu_hu_hu_mus_True|48_48 (ssRNA)
# RNA: GGGAGUUCUACAGUCCGACGAUCUAUUUAGACCAUUUCCGCGGAGUUAUGGCAUUUACUCAGUGCUGAUAGGUGGAAAAACUACUUGAACAGGGAUUUUUUUUUUCCUUAAUACAUGCCAAGAUUGUGUGGCUGUCAAAACAGCAACAGAGGAUUGAGCAUCA
# B15: chr4:142145789:142145790:+_ENSG00000109445_ENST00000262990|hu_hu|FALSE|FALSE (ssRNA)
# RNA: GGGAGUUCUACAGUCCGACGAUCACACUGUGCACAAAUUGGUAACUUCUGUACAGAAUUACAAAAGUAGCAAAAUGCUCUAUUCUUCUGCCGCCUCUGACACUUGUCACAUUCCAUUGAGGCAUUACAUGGAUGUUUAGCUAACAACAGAGGAUUGAGCAUCA
# B16: chr11:101919151:101919152:-_ENSMUSG00000017314_ENSMUST00000017458|mus_mus|motif|central (ssRNA)
# RNA: GGGAGUUCUACAGUCCGACGAUCAAAUGAGAUUCCUAAUAUAAUAAAUAUAUUUCUAGCAUUUGUAAUAAAUAUUCUGUCGGUUCUCCCUCCCUCCCCUUCUCUAGGAUAUGGGCACACAGUGGUUCAGGGACAAGCUUGGGCCAACAGAGGAUUGAGCAUCA
# B17: chr17:56552419:56552420:-_ENSMUSG00000013236_ENSMUST00000086828|mus_mus|mus_mus_mus_hu_False|68_88 (ssRNA)
# RNA: B4 RNA with A38U, A39U, U48A, G49A, A50G, U53A, G54A, U55A, C56A
# B18: chr17:56552419:56552420:-_ENSMUSG00000013236_ENSMUST00000086828|mus_mus|mus_mus_mus_hu_False|1_58 (ssRNA)
# RNA: GGGAGUUCUACAGUCCGACGAUCAAAAAAUACACUAUUUAAAAAAAAUGAAAUGUCACGGGAUACAGUUACACUGACACUAUUAAAAGAAAGCUGGAUUCUGGUCCCAGCCCAGUGUCCCCAGGCUGCAGAGCGGGGCAGAGGCAACAGAGGAUUGAGCAUCA
# B19: chr17:56552419:56552420:-_ENSMUSG00000013236_ENSMUST00000086828|mus_mus|mus_mus_mus_hu_False|28_68 (ssRNA)
# RNA: B4 RNA with A38U, A39U, C107U, A108U, C112A, G114A, U115A
# B20: chr17:56552419:56552420:-_ENSMUSG00000013236_ENSMUST00000086828|mus_mus|mus_mus_mus_hu_False|1_68 (ssRNA)
# RNA: B4 RNA with A38U, A39U, A138C, G139A, C143G
# B21: chr17:56552419:56552420:-_ENSMUSG00000013236_ENSMUST00000086828|mus_mus|mus_mus_mus_hu_False|48_68 (ssRNA)
# RNA: B4 RNA with A38U, A39U, G88A, G92A, C93U, U94A, G95A
# B22: chr7:7679991:7679992:-_ENSG00000106399_ENST00000396682|hu_hu|hu_hu_hu_mus_False|68_68 (ssRNA)
# RNA: GGGAGUUCUACAGUCCGACGAUCUGGGAUGAAUCUUUUCCAGCUUCCCCACGAAGCACACGGGCCGGUCGAUGAAUUGUGGUAACAUGCUGGCGUUGACGCGCGCUUUGGGGAGCUGCAUUAUGUCCUCCAUGAUUCUGCCGCCAACAGAGGAUUGAGCAUCA
# Target: T1, UNK ZnF1-3
# Assay: nsRBNS (natural sequence RNA bind-n-seq); RBNS binding buffer (assumed for nsRBNS): 25 mM Tris pH 7.5, 150 mM KCl, 3 mM MgCl2, 0.01% Triton X-100, 500 ug/ml BSA, 20 U/ml SUPERase-In, 4 C; UNK is unkempt and MSI1 is Musashi-1; names of the RNAs are library labels; protein concentration not given here; high values mean tight binding
row,Binder,binding signal
1,B1,0.767 enrichment R
2,B2,1.13 enrichment R
3,B3,0.736 enrichment R
4,B4,9.31 enrichment R
5,B5,6.22 enrichment R
6,B6,10.8 enrichment R
7,B7,10.9 enrichment R
8,B8,0.505 enrichment R
9,B9,0.831 enrichment R
10,B10,0.538 enrichment R
11,B11,0.858 enrichment R
12,B12,0.57 enrichment R
13,B13,0.644 enrichment R
14,B14,0.93 enrichment R
15,B15,1.04 enrichment R
16,B16,3.58 enrichment R
17,B17,16.7 enrichment R
18,B18,3.44 enrichment R
19,B19,9.22 enrichment R
20,B20,9.75 enrichment R
21,B21,8.41 enrichment R
22,B22,0.493 enrichment R
